Our source for the composite z-score values is PubChem BioAssay.

Pro-neuregulin-1, membrane-bound isoform (Homo sapiens), sequence (Q02297 whole entry, looked up, canonical isoform): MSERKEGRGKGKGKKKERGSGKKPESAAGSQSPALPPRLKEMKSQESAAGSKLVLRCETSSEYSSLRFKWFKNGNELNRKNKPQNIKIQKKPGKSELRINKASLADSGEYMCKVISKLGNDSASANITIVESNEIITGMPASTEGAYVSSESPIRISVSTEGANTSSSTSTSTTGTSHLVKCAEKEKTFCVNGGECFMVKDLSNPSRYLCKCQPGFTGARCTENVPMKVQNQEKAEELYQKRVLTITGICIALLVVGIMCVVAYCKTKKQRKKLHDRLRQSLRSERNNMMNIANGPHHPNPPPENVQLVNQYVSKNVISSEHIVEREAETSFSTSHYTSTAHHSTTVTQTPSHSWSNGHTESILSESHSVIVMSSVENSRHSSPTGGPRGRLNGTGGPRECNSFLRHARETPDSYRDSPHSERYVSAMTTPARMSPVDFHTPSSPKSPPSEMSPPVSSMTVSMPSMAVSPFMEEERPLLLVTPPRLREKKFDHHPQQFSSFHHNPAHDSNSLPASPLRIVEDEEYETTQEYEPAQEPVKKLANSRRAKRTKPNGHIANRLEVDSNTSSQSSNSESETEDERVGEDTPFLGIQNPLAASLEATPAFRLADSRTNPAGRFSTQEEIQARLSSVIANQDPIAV

One experiment addresses Pro-neuregulin-1, membrane-bound isoform (Homo sapiens) (UniProt Q02297). Nature of the experiment: NRG1 binders on small-molecule microarrays, primary screen, psychiatric disease protein project, biochemical, small-molecule microarray, fluorescence 635/667 (AID 1075).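 Also: score combines 667 nm spot fluorescence with signal to noise.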 The following applies: NRG1 binding, 635 nm fluorescence, higher = more signal.
In turn, `CCN(CC)c1ccc(N2CC=CC34O[C@@H]5/C=C\CCCOC(=O)C5[C@H]3C(=O)N(CCO)[C@@H]4C2=O)cc1` (some centres undefined) registered a composite z-score of 1.84. For `C=CCNC(=O)[C@@H]1[C@H]2C(=O)O[C@H](c3ccccc3)[C@H](c3ccccc3)N2[C@H](c2ccc(OCCO)cc2)[C@@]12C(=O)Nc1ccc(C#CCCO)cc12`, the composite z-score amounted to 0.853.

On to `COC(=O)C(CC#Cc1ccc2c(c1)[C@]1(C(=O)N2)[C@H](c2ccc(O)cc2)N2[C@H](c3ccccc3)[C@H](c3ccccc3)OC(=O)[C@H]2[C@@H]1C(=O)Nc1nc2ccccc2s1)C(=O)OC`, for which the composite z-score was 1.44. `CCOC(=O)C[C@H]1[C@H](OC(=O)c2cc3ccccc3oc2=O)[C@@H](NC(=O)C2CCCCC2)c2cc(OCCCO)ccc2N1C(=O)c1ccccc1`: the composite z-score turned out to be 0.0246. `C=CC[C@@]1(C(N)=O)N=C(c2ccc(OCCCO)cc2)O[C@@H]1c1ccccc1CN=[N+]=[N-]` came in with a composite z-score of 2.17.

Regarding `COc1ccc([Si](C)(C)[C@H]2[C@H](CCO)O[C@@]3(C(=O)N(C)c4c(Br)cc(C)cc43)[C@@H]2C)cc1`, the composite z-score came to 0.679. In turn, `C[C@@]1([C@@H](NC(=O)c2ccccc2)c2ccc(-c3ccccc3)cc2)C[C@H]1C1CCCCC1` displayed a composite z-score of -0.0156. Consider `O=C1NC(=O)C2C1C=CC(C(O)C(c1ccccc1)c1ccccc1)N2Nc1ccc(Cl)cc1Cl` (centres undefined), for which the composite z-score came out at 0.782. Compound `COCCOC(=O)N1C(=O)[C@@]2(c3cc(C#Cc4ccc(OC)cc4)ccc31)[C@H](C(N)=O)[C@H]1C(=O)O[C@H](c3ccccc3)[C@H](c3ccccc3)N1[C@@H]2c1ccccc1OCCO` displayed a composite z-score of 1.64.

Compound `C#CCN(Cc1ccccc1Br)C(/C=C/c1ccccc1)CO` (centres undefined) yielded a composite z-score of -0.17.

Compound `CCCN1C(=O)[C@]2(CCS(=O)(=O)c3ccccc3)N=C(c3ccc(OCCCO)cc3)O[C@@H]2c2ccccc21` returned a composite z-score of 1.28. In the case of `COCCOC(=O)N1C(=O)[C@@]2(c3cc(C#CCCO)ccc31)[C@H](C(=O)Nc1nc3ccccc3s1)[C@H]1C(=O)O[C@H](c3ccccc3)[C@H](c3ccccc3)N1[C@@H]2c1ccc(OCCO)cc1`, the composite z-score was found to be 0.991. For `CCCCC(=C=CC[C@@H](O)c1ccccc1OCCO)CCO`, the composite z-score amounted to 0.991.

The test system of the next experiment is Neuregulin-1 EGF-like domain. The experiment in a line: binders of neuregulin-1 EGF-like domain, primary screen, biochemical, small-molecule microarray, 635 nm fluorescence (AID 1081).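 Also: binding of the protein to compounds printed on small-molecule microarray slides.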 To be noted: small-molecule microarray binding, higher = more signal.
For `O=C1O[C@H](c2ccccc2)[C@H](c2ccccc2)N2[C@H]1[C@@H](C(=O)Nc1nc3ccccc3s1)[C@]1(C(=O)Nc3ccc(C#CCCO)cc31)[C@H]2c1ccc(OCCO)cc1`, the composite z-score was 0.975. `O=C1OCCC/C=C\[C@H]2OC34C=CCN(Cc5ccccc5)C(=O)[C@H]3N(CCCCCCO)C(=O)[C@@H]4C12` (some centres undefined) showed a composite z-score of 1.31. As to `C=CC[C@]1(C(=O)N2CCCCC2)N=C(c2ccc(OCCCO)cc2)O[C@H]1c1ccccc1`, the composite z-score is 1.17. `COc1ccc(C(=O)O[C@H]2CC[C@]3(C)C4=C(CCC3C2(C)C)[C@]2(C)CC[C@H]([C@H](C)CCCC(C)C)[C@@]2(C)CC4)cc1` (some centres undefined) came in with a composite z-score of 0.456. In turn, `C[C@]1(C(=O)NC2CC2)c2ccccc2C(=O)N(Cc2cc(C(F)(F)F)cc(C(F)(F)F)c2)[C@H]1c1ccc(CO)cc1` came in with a composite z-score of 1.26. In the case of `NCCCCCNC(=O)[C@@H]1C[C@@H]2C(=O)NCC(=O)N2[C@@H]1c1ccc(O)cc1`, the composite z-score stood at 1.25. The compound `[N-]=[N+]=Nc1ccccc1C[C@@]1(C(=O)NCCN2CCOCC2)N=C(c2ccc(OCCCO)cc2)O[C@@H]1c1ccccc1` yielded a composite z-score of 1.24. For the compound `Cc1ccc(S[C@]2(C(=O)NC3CC3)CC(=O)N(C3Cc4ccccc4C3)[C@@H]2c2ccc(CO)cc2)cc1`, the composite z-score was determined as 0.836. `C=C(/C(=C/C[C@@H](OC(C)=O)c1ccc(OCCO)cc1)c1cnc2ccccc2c1)C(C)C` displayed a composite z-score of 0.946. The same measure, in the same setting: under `CC1(C)[C@@H]2CC(C(O)C3C=CC4C(=O)N(c5ccccc5)C(=O)C4N3Nc3ccccc3)=C[C@H]1C2` (some centres undefined) stands 0.886; under `COC(=O)[C@@]1(Cc2ccc(F)cc2)[C@H]2c3cc(C(=O)N4CCCC4)n(Cc4cc(C)n(C)n4)c3C[C@H]2CN1C(=O)c1ccccc1`, 1.19.

On to `CC1CC/C=C\[C@H]2OC34C=CCN(c5ccc(Cl)cc5)C(=O)[C@H]3N(CCO)C(=O)[C@]4(C)C2C(=O)O1` (some centres undefined), for which the composite z-score came out at 0.842. On the same count and under the same terms, in the case of `O=C1O[C@H](c2ccccc2)[C@H](c2ccccc2)N2[C@H]1[C@@H](C(=O)O)[C@]1(C(=O)Nc3ccc(C#CCCO)cc31)[C@H]2c1ccc(O)cc1` it was 0.708; in that of `COc1cc2c(cc1O)C=[N+](Cc1cccc(OC(F)(F)F)c1)CC2`, 0.544. With `COC(=O)c1c(CC[C@@H](CO)NC(=O)N[C@H](Cn2cc(Cc3ccccc3)nn2)C(C)C)oc(C(C)=O)c1C(=O)OC`, the composite z-score is 1.06. Still for that read-out and setting: in the case of `O=C1O[C@H](c2ccccc2)[C@H](c2ccccc2)N2[C@H]1[C@@H](C(=O)N1CCN(c3ncccn3)CC1)[C@]1(C(=O)Nc3ccc(C#CC4=CCCCC4)cc31)[C@H]2c1ccc(O)cc1` it was 1.24.
